Screens as filed in PubChem.
Hits are enriched below; roughly 5.7% of the tested compounds scored in any of these assays.
TGFb inhibitor – blocks TGF-b signaling; HepG2 CAGA-GFP TGF-b/SMAD3 reporter, GFP fluorescence, 18 h; TGF-beta stimulated, 500 pg/mL final; Potency, µM (top dose mostly 46.1 µM), for the others: at the top dose activity, negative = inhibition, usual class: inhibitors; 1.2% of 410,000 active; AID 588855; also: potency is read from the fitted curve at half-maximal effect; % is scaled to controls: 0 for no effect and ±100 for the full control effect; nearly all actives have a fitted effect of over 65% in size
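Read-out: total well GFP (ex488/em500-530) summed from mean per-cell fluorescence. Cells: HEPG2 CAGA-GFP, 1% FBS DMEM, 18 h at 37 degrees C with 500 pg/mL final TGF-beta. Unstimulated wells served as the full-inhibition control; stimulated DMSO wells = 0%.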
ATXN viability – cell viability loss in ATXN counter-screen; S2 cells (HEK-293 line with an ATXN2-luciferase reporter) viability, CellTiter-Fluor protease fluorescence, 24 h; Potency, µM (series often up to 56.7 µM), actives largely listed as cytotoxic; 0.49% of 400,000 active; also: potency is read from the fitted curve at half-maximal effect; nearly all actives have a fitted effect of over 40% in size
HepG2 viability – HepG2 cytotoxicity, counter-screen for TGF-b inhibitors. 0.76% of 410,000 active. HepG2 CAGA-GFP viability, ATP luminescence, 18 h. Potency, µM (top dose mostly 46.1 µM), for the others: top-dose activity change, negative = cytotoxicity, actives largely listed as cytotoxic; also: potency is read from the fitted curve at half-maximal effect
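CellTiter-Glo luminescence gave cytotoxicity after 18 hours at 37 degrees C. The cells were HepG2 CAGA-GFP in 1% FBS DMEM, stimulated with 500 pg/mL TGF-beta after compound addition. %Activity was normalised to no-cell wells (complete cell-killing) and DMSO (no toxicity), and curves were fitted and classified.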
IL-1B inflam inh – inhibitors of inflammasome signaling (IL-1 beta secretion); THP-1 LPS/ATP IL-1B secretion, AlphaLISA, 16 h; stronger effect = lower value; activity change, % at 57.5 µM; 4.7% of 360,000 active; AID 743279; in the data active = activity change below about -50%; inconclusive = mostly about -30% to -49%; also: % is scaled to controls: 0 for no effect and ±100 for the full control effect
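THP-1 cells pretreated 1 hr with compounds (up to 57.5 uM final), then stimulated with LPS (250 ng/mL final) plus ATP (1.25 mM final); secreted IL-1B measured by AlphaLISA after 16 hr, decreased signal indicating inhibition.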
ATXN2 expr inh – inhibitors of ATXN2 expression; HEK-293 ATXN2-luciferase reporter, luminescence, 24 h; Potency, µM (doses to about 57 µM), for inactives: at the highest dose activity change, negative = inhibition, usual class: inhibitors; 0.72% of 360,000 active; AID 1745845; also: potency is read from the fitted curve at half-maximal effect; % is scaled to controls: 0 for no effect and ±100 for the full control effect; nearly all actives have a fitted effect of over 55% in size
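ATXN2-luciferase reporter cells (luciferase flanked by upstream and downstream ATXN2 gene portions) were treated 24 h at 37 °C with compounds at up to 57 uM. SteadyGlo luminescence gave expression; GF-AFC fluorescence gave viability.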
An asterisk follows results filed as active; i = inactive; u = inconclusive; x = no result given; [ ] = another dose, or the depositor's remark. Unless noted, calls follow the shape of the dose curve; as a rule, active = well fitted curve in the direction sought with a large enough effect; inconclusive = small, poorly fitted or top-dose-only effect, or another doubt; inactive = no such curve, though single readings can be large; an effect the other way counts as inactive or inconclusive.

SMILES	TGFb inhibitor	ATXN viability	HepG2 viability	IL-1B inflam inh	ATXN2 expr inh
OCC1(CCOc2ccccc2)CCN(Cc2ccc(OC(F)F)cc2)CC1	-20%	i	-34%	-91*	-27%
O=C(Cn1cc(S(=O)(=O)Cc2ccccc2Cl)c2ccccc21)Nc1ccc(F)cc1F	u	x	-19%	x	x
CN(C)c1ccc(/C=C/C=C2/C=Cc3ccccc32)cc1	2%	x	-92%	x	x
COc1ccc(CNCCC(c2ccc(F)cc2)c2ccc(OC(C)C)cc2)cc1OC (stereo not drawn)	u	u	-105%	-96*	u
Nc1nc(Nc2cccc(F)c2)nc2ccccc12	-3%	i	-30%	-111*	77%
O=C(/C=C/c1ccc(Cl)cc1Cl)NC(=S)Nc1ccc(CN2CCOCC2)cc1	u	i	-43%	-14	-22%
Cc1cccc(CCNC(=O)c2sc3nc4n(c(=O)c3c2C)CCCC4)c1	5%	i	-42%	x	2%
COc1cccc(CNC(=O)Cc2c(C)c3c(cc(C)c4c(C)coc43)oc2=O)c1	-4%	x	0%	x	x
COc1cccc(/C=C/C(=O)Nc2ccc3[nH]c(=O)[nH]c3c2)c1	6%	i	31%	114	x
COc1ccc2[nH]c3c(c2c1)CCN1C(=O)C(CC(=O)NCc2ccc(OC)c(OC)c2)C[C@H](C(=O)N2CCOCC2)[C@@]31C (stereo partly drawn)	-21%	i	11%	-6	0%
CCOc1ccc(NC(=O)CSc2nc(-c3ccccc3)c3cc(OCC)ccc3n2)cc1	12%	x	4%	x	x
CN(C)c1ccc(/C=C/C=C2/SC(=S)N(c3ccccc3)C2=O)cc1	-2%	16µM*	-16%	u	2%
CC(C)C(=O)N1CCC2(CC1)Oc1ccc(F)cc1C(=O)C21CC(c2ccc(Cl)cc2)=NO1 (stereo not drawn)	12%	i	-3%	-67*	-21%
COc1ccc2c(c1)c(=O)c(C(=O)c1ccccc1)cn2CC(=O)Nc1ccc2c(c1)OCO2	-1%	i	-4%	x	3%
CCOC(=O)c1ccc(NC(=S)N(CCCN2CCCC(C)C2)Cc2cccs2)cc1 (stereo not drawn)	3%	i	0%	-81*	-22%
Cc1ccc(Cl)cc1-c1ccc(C=Nc2ccc(N3CCOCC3)cc2)o1	11µM*	i	-40%	-2	u
N#Cc1ccc2sn(-c3ccccc3)c(=O)c2c1	u	x	-40%	19	u
Cc1sc2nc(CN3CCCCC3)nc(Cl)c2c1C	u	u	-15%	-103*	-21%
CCN1C(=O)c2ccccc2S(=O)(=O)c2ccc(C(=O)NCc3ccccc3)cc21	-6%	i	0%	x	6%
CCOC(=O)c1c(C)n(-c2ccc(C)cc2)c2ccc(O)c(CN(C)C)c12	u	u	-53%	-68*	u
CN1CCN(c2ccc(NC(=O)c3cccc(OCc4ccccc4)c3)cc2)CC1	u	i	-75%	0	3%
N#C/C(=C\c1cccc([N+](=O)[O-])c1)c1ccccn1	-4%	i	-20%	-88*	53%
COc1cc(NC(=O)c2cc(C)on2)cc(C(=O)Nc2cccc(C(F)(F)F)c2)c1	u	u	-32%	-17	u
CN(Cc1ccccc1)c1ccc(C=O)cc1	-15%	x	-1%	x	x
CNc1cnc(-c2ccc(O)c(OC)c2)cn1	-9%	i	-21%	-61*	24%
SMILES	TGFb inhibitor	ATXN viability	HepG2 viability	IL-1B inflam inh	ATXN2 expr inh
O=C(/C=C/c1cccs1)N1CCOCC1	11%	i	-1%	-5	4%
O=c1c2ccccc2nc(/C=C/c2ccc([N+](=O)[O-])cc2)n1CCCO	-6%	i	3%	x	2%
Fc1ccc(/C=C\c2nccc3c2[nH]c2ccccc23)cc1	u	i	-50%	-78*	14%[11.3 µM]
NCCC(=O)N1c2ccccc2Sc2ccc(Cl)cc21	u	i	-20%	u	-39%
CCOC(=O)c1c(-c2ccc(C)o2)csc1NC(=O)CN1CCC(C(N)=O)CC1	u	i	0%	-78*	-24%
COc1cc(/C=C/C(=O)Nc2ccc3[nH]c(=O)[nH]c3c2)cc(OC)c1OC	-3%	i	-1%	-72*	6%
O=C1c2ccccc2C(=O)c2c1cccc2N1CCCC1	u	u	-59%	-29	10%
Cc1nc2c(-c3ccc(F)cc3)c(C)nn2c(C)c1CCC(=O)NCc1cccc(Cl)c1	-17%	i	3%	x	2%
N=C(N)SCc1ncccc1O	6%	i	0%	-5	3%
COc1ccc(C(=O)Nc2ccc3ccccc3n2)c(OC)c1OC	-10%	i	-25%	-76*	-64%
O=C(/C=C(\c1ccc(Cl)cc1)n1cncn1)c1ccc(Cl)cc1	23%	i	-17%	-57*	-27%
O=C(c1ccc(Cl)c(S(=O)(=O)N2CCc3ccccc32)c1)N1CCN(c2ccccc2O)CC1	u	u	-19%	-73*	u
COc1ccc(-c2csc(NC(=O)c3ccco3)n2)cc1	0%	i	-39%	-26	46%
CCCNS(=O)(=O)c1ccc(CCC(=O)Nc2cc(Cl)ccc2Oc2ccccc2)cc1	-17%	u	1%	-21	-28%
COCCn1c(-c2ccc(Br)cc2)csc1=Nc1cccnc1	u	i	-6%	-78*	-28%
O=C(Nc1ccc(F)c(Cl)c1)c1cc(C2CCCN(S(=O)(=O)c3cccs3)C2)on1 (stereo not drawn)	8%	u	-15%	-26	-13%
COc1ccc(C(C)(C)C)cc1NC(=O)c1ccc2ncsc2c1	0%	i	18%	-51*	20%
COc1ccccc1CNCc1cc(Br)ccc1OC	u	i	-23%	u	-29%
CC(N)c1csc(Nc2ncccn2)n1 (stereo not drawn)	1%	i	2%	1	-6%
CCOc1ccc2nc(N3CCC(C(=O)NCCCN4CCOCC4)CC3)sc2c1	9%	i	4%	-66*	-1%
O=c1cc(NCCc2ccccc2)c2ccccc2o1	-1%	u	-15%	-59*	22%
